The entries come from a sample that favours hits as a whole.
p53 reactivator = qHTS assay for re-activators of p53 using a Luc reporter; H1299 p53-A138V BP100-luciferase reporter, luminescence, 24 h; Potency, µM (highest dose often 92.2 µM), usual class: activators; 320,000 tested, 0.063% active; further: nearly all actives have a fitted effect of over 45% in size
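p53-null H1299 cells stably carrying temperature-sensitive p53-A138V and a BP100-luciferase reporter were pinned with compounds (4-point, 1:5 series) and held 24 hrs at 37 deg C. Luminescence was read 10 min after detection reagent.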
ClpP mod = qHTS Assay for Activators of ClpP. purified B. subtilis ClpP, FRET peptide cleavage, 20 min. Potency, µM (series often up to 57.5 µM). 340,000 tested, 1.9% active. AID 651965, 2013; active means well fitted falling curve with a large enough effect; inconclusive means small, poorly fitted or top-dose-only effect; inactive means no such curve, though single readings can be large or run the other way; further: the source files actives as falling curves though it sought activators and does not explain the sign; nearly all actives have a fitted effect of over 65% in size
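FRET quenching reversal measured ClpP activation: 10 microg/mL B. subtilis ClpP at pH 8 with the FRET-FV decapeptide, read at 430 nm after 320 nm excitation. The 20-min minus 0-min signal was scaled between DMSO/no-enzyme wells and ADEP (5.8 microM final).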
MmCpn inh = Inhibitors of TCP-1 ring complex (TRiC) of Methanococcus maripaludis (MmCpn): qHTS. Chaperonin Mm-Cpn (Methanococcus maripaludis). 330,000 tested, 0.031% active. Potency, µM (doses to about 76.9 µM), most hits filed as inhibitors. AID 504842, 2011. purified Mm-Cpn ATPase, ADP Transcreener TR-FRET; further: nearly all actives have a fitted effect of over 80% in size
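ATPase read-out: TR-FRET ADP immunoassay (anti-ADP Eu cryptate vs ADP-d2), ex 320 nm, em 590/665 nm; signal drops as ADP forms. Enzyme 25 nM, ATP 10 uM, 30 min at 37°C after 10 min compound preincubation.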
Eya2 inh = qHTS Assay for Inhibitors of the Phosphatase Activity of Eya2. Protein phosphatase EYA2 (Homo sapiens), O00167. recombinant Eya2, OMFP fluorescence dephosphorylation (OMFP is methylfluorescein phosphate). Potency, µM (doses to about 76.9 µM), hits mostly inhibitors. 330,000 tested, 0.006% active. AID 488837, 2010
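Eya2 protein (added as 0.2 uM solution) was preincubated with compound for 10 min at ambient temperature in 50 mM HEPES pH 7.5, 50 mM NaCl, 5 uM MgCl2, 0.05% BSA, 1 mM DTT. OMFP (added at 50 uM) then reacted 10 min; fluorescence read at 485/525 nm.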
USP2a inh = qHTS Assay for Inhibitors of Ubiquitin-specific Protease USP2a Using CHOP2 as the Reporter; Potency, µM (series often up to 38.3 µM), actives largely listed as inhibitors; 330,000 tested, 0.01% active; USP2 core, Ub-CHOP2 coupled fluorogenic reporter, 485/531
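Cell-free coupled assay: 10nM USP2 core preincubated 30min RT with compound in Tris-HCl pH 8.0/CaCl2/CHAPS buffer, then 25nM Ub-CHOP2 and 25nM reporter substrate; fluorescence (Ex 485/Em 531) read after 60min RT, normalized to NEM inhibition, concentration-response curves fitted.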
Integrin act MD = qHTS for Activators of Integrin-Mediated Alleviation for Muscular Dystrophy; Potency, µM (series often up to 38.3 µM), most hits filed as activators; AID 624291, 2012; 350,000 tested, 0.064% active; alpha7betagal myoblasts, beta-gal FDG fluorescence, 48 h; further: nearly all actives have a fitted effect of over 60% in size
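alpha7betagal+/- myoblasts (passage 13, 250/well) treated 48 h at 37C with compounds at 1:260 dilution of DMSO stock. Lysed, then beta-galactosidase activity read as FDG fluorescence (ex 480/em 540) after 30 min, with pre-read for autofluorescence.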
Hits are given with their value; ! = not active in a repeat. Unless noted, the call rests on the fitted dose curve; in most records, active means well fitted curve in the direction sought with a large enough effect; inconclusive means small, poorly fitted or top-dose-only effect, or another doubt; inactive means no such curve, though single readings can be large; an effect the other way counts as inactive or inconclusive.

For CCOC(=O)C1C(C#N)=C(N)OC(C)=C1c1ccncc1 (centres undefined) the results were p53 reactivator inactive, ClpP mod 32µM, MmCpn inh inactive, Eya2 inh inactive, USP2a inh inactive and Integrin act MD inactive.
`COc1ccc(NC(=O)c2csc(Cc3ccc(Cl)cc3)n2)cc1` gave p53 reactivator inactive, ClpP mod inactive, MmCpn inh inactive, Eya2 inh inactive, USP2a inh inactive and Integrin act MD inconclusive.
`CCOc1cc2c(C#N)c(N(CC)CC)nc(N)c2c(N)n1` gave ClpP mod inactive and Integrin act MD inactive.
N#Cc1c2n(c3c(=O)[nH]cnc13)CCCC2 was read as p53 reactivator inactive, ClpP mod inactive, MmCpn inh inactive, Eya2 inh inactive, USP2a inh inactive and Integrin act MD inconclusive.
Screening Cc1ccc2nc(-c3ccc(NC(=O)CCN4C(=O)c5ccccc5C4=O)cc3)sc2c1 returned ClpP mod inactive, MmCpn inh inactive, Eya2 inh inactive, USP2a inh inactive and Integrin act MD inactive.
COc1ccc(NC(=O)CCn2nc(-c3ccc(Cl)cc3)c3ccccc3c2=O)cc1 was read as ClpP mod inactive.
S=c1[nH]c(=S)c2[nH]cnc2[nH]1 was read as ClpP mod inactive.
COc1ccc2nc(/C=N/NC(=O)[C@H](CCSC)NC(=O)OC(C)(C)C)ccc2c1 was read as p53 reactivator inactive, ClpP mod 8.9µM, MmCpn inh inactive, Eya2 inh inactive, USP2a inh inactive and Integrin act MD inactive.
Screening COc1cc(OC)c(/C=C/c2ccncn2)c(OC)c1 returned ClpP mod inactive.
`COc1ccccc1C(=O)N/N=C(\C)c1ccc(NC(=O)C2CC2)cc1` gave p53 reactivator inactive, ClpP mod 28µM, MmCpn inh inactive, Eya2 inh inactive, USP2a inh inactive and Integrin act MD inactive.
Screening O=C(Nc1nc2nccc(-c3ccccc3)n2n1)c1ccccc1 returned p53 reactivator inactive, MmCpn inh inactive, Eya2 inh inactive, USP2a inh inactive and Integrin act MD inactive.
`CCOc1ccc(NC(=O)CN(C)C(=O)c2cc(-c3ccc(OC)cc3)nc3ccccc23)cc1OCC` gave p53 reactivator inactive, ClpP mod 32µM, MmCpn inh inactive, Eya2 inh inactive, USP2a inh inactive and Integrin act MD inactive.
CCOC(=O)/C=C/c1ccc2c(c1)S(=O)(=O)N(C1CCCC1)[C@H]2CC(=O)OCC was read as ClpP mod inactive.
`COc1cc(/C=C/C(=O)c2c(O)ccc3c(C)cc(=O)oc23)ccc1O` gave ClpP mod 28.2µM! and Integrin act MD inactive.
CCOc1ccc(NC(=O)CSc2nnc(CC)c(CC)n2)cc1 was read as ClpP mod inactive.
Screening CSc1ccc(-c2cc(=O)c3ccccc3o2)cc1 returned p53 reactivator inconclusive, ClpP mod 10µM, MmCpn inh inactive, Eya2 inh inactive, USP2a inh inactive and Integrin act MD inactive.
`Cc1cccc(C)c1Nc1nnc(SCC(=O)c2ccc3c(c2)NC(=O)CO3)s1` gave p53 reactivator inactive, ClpP mod 35µM, MmCpn inh inactive, Eya2 inh inactive, USP2a inh inactive and Integrin act MD inactive.
Cc1cccc(-c2nnc(C3CCN(S(=O)(=O)c4cccc(Cl)c4)CC3)o2)c1 was read as ClpP mod inactive.
Screening Cc1ccc(-c2nnc(-c3ccc4ccccc4c3)o2)cc1 returned ClpP mod 14.1µM and Integrin act MD inactive.
Cc1ccc(S(=O)(=O)c2cn(Cc3ccccc3)c3cc(N4CCCC4)c(F)cc3c2=O)cc1C was read as ClpP mod 12.6µM.
Screening CCN1CCCC1CNC(=O)c1ccc2c(=O)n(CCOC)c(=O)[nH]c2c1 (centres undefined) returned p53 reactivator inactive, ClpP mod 31.6µM, MmCpn inh inactive, Eya2 inh inactive, USP2a inh inactive and Integrin act MD inactive.
`COc1cccc(-c2nnc(-c3ccc4ccccc4c3)o2)c1` gave ClpP mod 14.1µM and Integrin act MD inactive.
O=S(=O)(c1cccc(Cl)c1)N1CCN(c2nc(-c3cccs3)nc3ccccc23)CC1 was read as ClpP mod 14µM!.
CC(=O)Nc1ccc(S(=O)(=O)NCCC(=O)N2CCC(Cc3ccccc3)CC2)cc1 was read as p53 reactivator inactive, ClpP mod 11.2µM, MmCpn inh inactive, Eya2 inh inactive, USP2a inh inactive and Integrin act MD inactive.
For CCOC(=O)c1cc(-c2ccc(OC)cc2)nc2c1c(C)nn2CCC#N the results were p53 reactivator inactive, ClpP mod 25.1µM, MmCpn inh inactive, Eya2 inh inactive, USP2a inh inactive and Integrin act MD inactive.
Screening O=C(COc1ccccc1C(=O)Nc1cccc(F)c1)Nc1ccc(Br)cc1 returned ClpP mod inactive.
Nc1cccc(/C=C2\C=Cc3ccccc32)c1 was read as ClpP mod inactive.
CC(C)C(NC(=O)c1ccc(C(C)(C)C)cc1)C(=O)N1CCCC1 (centres undefined) was read as p53 reactivator inactive, MmCpn inh inactive, Eya2 inh inactive, USP2a inh inactive and Integrin act MD inactive.
For COc1ccc(-c2nn3c(-c4cc(-c5ccccc5)n[nH]4)nnc3s2)cc1OC the results were ClpP mod inactive.
